Here are results for 23 compounds from PubChem BioAssay (EPA / NIEHS).

The structures appear in SMILES notation. Inconclusive results are not listed. A structure can be active in one record and inactive in another. Active and inactive are the calls of the source. Rule for the calls, unless noted: active = hit-call score of the fitted dose curve at least 0.9, where 1 is the maximum; inconclusive = response in the unintended direction; inactive = score below 0.9.

The nature of assay [1]: BSK_4H_Eotaxin3: BioMAP Diversity Plus: 4H Assay for Eotaxin 3 Biomarker Activity (AID 2283000; active = hit-call score of the fitted dose curve at least 0.9, where 1 is the maximum; inactive = score below 0.9;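 for outcome: CCL26 protein level quantified by ELISA in parallel with SRB cytotoxicity check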). Conditions: primary human endothelial cells (HUVEC); actives raise or lower the signal. Put shortly: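 HUVEC, 24 h post-dose, ELISA for Eotaxin-3/CCL26. Gain or loss of signal fitted bidirectionally vs DMSO baseline.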
Assay [2] addresses human Peroxisome Proliferator-activated Receptor delta (PPARd), PPARD (gene 5467) (UniProt Q03181). Kind of assay: ATG_PPARd_TRANS: Attagene TRANS-FACTORIAL HepG2 Assay for human Peroxisome Proliferator-activated Receptor delta (PPARd) (AID 2283002). The essentials:
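HepG2 cells transiently transfected with multiplexed GAL4-UAS reporter units and exogenous chimeric NR-Gal4 proteins; 24 h compound exposure. Reporter mRNA measured by RT-PCR, 6-FAM labelling, HpaI digestion and capillary electrophoresis; gain of signal versus DMSO.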

Read-out in assay [3]: Intercellular Adhesion Molecule 1 (ICAM1), ICAM1 (gene 3383)
Kind of assay: BSK_3C_ICAM1: BioMAP Diversity Plus: 3C Assay for Intercellular Adhesion Molecule 1 (ICAM1) Biomarker Activity (AID 2283003; active = hit-call score of the fitted dose curve at least 0.9, where 1 is the maximum; inactive = score below 0.9). Conditions: primary human endothelial cells (HUVEC); actives raise or lower the signal. Put shortly:
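Chemicals are dosed onto primary human umbilical vein endothelium (3C system). After 24 h, ICAM-1 is measured by ELISA, and responses are fitted bidirectionally relative to DMSO.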

Assay [4] has as its target human Retinoic Acid Receptor beta (RARb), RARB (gene 5915) (UniProt P10826). Kind of assay: ATG_RARb_TRANS: Attagene TRANS-FACTORIAL HepG2 Assay for human Retinoic Acid Receptor beta (AID 2283004). Put shortly:
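HepG2 cells transiently transfected with multiplexed GAL4-UAS reporter units expressing chimeric NR–Gal4 fusions; 24 h compound exposure. Reporter mRNA quantified by RT-PCR, 6-FAM labelling, HpaI digestion and capillary electrophoresis; gain-of-signal fitted against DMSO baseline.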

A short description of assay [5]: BSK_3C_Proliferation: Cell Proliferation Assessment in the BioMAP Diversity Plus: 3C Assay (AID 2283006; active = hit-call score of the fitted dose curve at least 0.9, where 1 is the maximum; inactive = score below 0.9;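 for AC50: potency may reflect either rise or fall in cell number versus DMSO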). As to conditions: primary human endothelial cells (HUVEC). The essentials:
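Cells (human umbilical vein endothelial, sub-confluent) receive test chemical; after 48 h they are fixed in 10% trichloroacetic acid, stained with 0.1% SRB and read at 560 nm. Activity is referenced to DMSO, fitting increases and decreases.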

Assay [6] deals with Peroxisome proliferator-activated receptor gamma (Homo sapiens) (UniProt P37231). Kind of assay: ATG_PPARg_TRANS: Attagene TRANS-FACTORIAL HepG2 Assay for human Peroxisome Proliferator-activated Receptor-gamma (PPARg) (AID 2283007). Put shortly: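 Gain-of-signal endpoint relative to DMSO, derived from reporter mRNA levels quantified by RT-PCR and capillary electrophoresis. Cells were HepG2 transiently expressing a chimeric NR-Gal4 construct with GAL4-UAS reporters, exposed to chemicals for 24 h.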

In assay [7] the target is Nuclear receptor subfamily 1 group I member 2 (Homo sapiens) (UniProt O75469). Kind of assay: ATG_PXR_TRANS: Attagene TRANS-FACTORIAL HepG2 Assay for human Pregnane X Receptor (PXR) (AID 2283008). The essentials:
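Transient HepG2 transfectants carrying multiplexed reporter transcription units; PXR activity read through a Gal4 chimera. 24 h exposure. RT-PCR/CE fluorescence; upward curve fit referenced to DMSO.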

Assay [8] has as its target human Retinoic Acid Receptor gamma (RARg), RARG (gene 5916) (UniProt P13631). Kind of assay: ATG_RARg_TRANS: Attagene TRANS-FACTORIAL HepG2 Assay for human Retinoic Acid Receptor gamma (RARg) (AID 2283009). Put shortly:
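TRANS format measured activity of exogenous NR-GAL4 fusion (RARg) in transfected HepG2 liver cells after 24 h dosing. Induced reporter RNA was detected by RT-PCR/capillary electrophoresis fluorescence, analysed in the positive direction against DMSO.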

Assay [9] deals with human RAR-related Orphan Receptor beta (RORb), RORB (gene 6096) (UniProt Q92753). Kind of assay: ATG_RORb_TRANS: Attagene TRANS-FACTORIAL HepG2 Assay for human RAR-related Orphan Receptor beta (RORb) (AID 2283010). The essentials:
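Transfect HepG2 with multiple GAL4-UAS reporter transcription units; dose chemicals for 24 h; isolate RNA, reverse-transcribe and PCR-amplify reporter sequences; label, digest and resolve fragments by capillary electrophoresis; fit increases relative to DMSO.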

The target in assay [10] is Retinoic acid receptor alpha (Homo sapiens) (UniProt P10276). Kind of assay: ATG_RARa_TRANS: Attagene TRANS-FACTORIAL HepG2 Assay for human Retinoic Acid Receptor alpha (RARa) (AID 2283005). Put shortly: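 HepG2 cells transiently transfected with multiple reporter units expressing chimeric RARα-GAL4 fusion, with GAL4-UAS-driven reporters. After 24 h compound exposure, reporter mRNA induction quantified by RT-PCR and capillary electrophoresis with fluorescent labeling; gain-of-signal fitted relative to DMSO control.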
Chain of Retinoic acid receptor alpha (Homo sapiens) (P10276 whole entry, looked up, the tested form may be a part): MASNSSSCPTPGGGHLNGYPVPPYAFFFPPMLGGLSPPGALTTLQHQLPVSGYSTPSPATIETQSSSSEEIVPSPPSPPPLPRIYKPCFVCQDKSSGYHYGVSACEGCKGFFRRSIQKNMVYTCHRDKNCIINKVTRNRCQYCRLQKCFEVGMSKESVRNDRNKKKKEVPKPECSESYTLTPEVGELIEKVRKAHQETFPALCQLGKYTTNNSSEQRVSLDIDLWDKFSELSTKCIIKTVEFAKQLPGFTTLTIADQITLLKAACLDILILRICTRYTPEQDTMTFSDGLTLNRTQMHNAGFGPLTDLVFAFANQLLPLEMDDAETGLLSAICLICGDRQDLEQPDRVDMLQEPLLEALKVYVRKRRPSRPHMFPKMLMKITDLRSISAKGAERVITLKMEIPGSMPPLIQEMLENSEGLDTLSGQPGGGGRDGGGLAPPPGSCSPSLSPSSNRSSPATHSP

Chain of human Retinoic Acid Receptor gamma (RARg), RARG (gene 5916) (P13631 whole entry, looked up, the tested form may be a part): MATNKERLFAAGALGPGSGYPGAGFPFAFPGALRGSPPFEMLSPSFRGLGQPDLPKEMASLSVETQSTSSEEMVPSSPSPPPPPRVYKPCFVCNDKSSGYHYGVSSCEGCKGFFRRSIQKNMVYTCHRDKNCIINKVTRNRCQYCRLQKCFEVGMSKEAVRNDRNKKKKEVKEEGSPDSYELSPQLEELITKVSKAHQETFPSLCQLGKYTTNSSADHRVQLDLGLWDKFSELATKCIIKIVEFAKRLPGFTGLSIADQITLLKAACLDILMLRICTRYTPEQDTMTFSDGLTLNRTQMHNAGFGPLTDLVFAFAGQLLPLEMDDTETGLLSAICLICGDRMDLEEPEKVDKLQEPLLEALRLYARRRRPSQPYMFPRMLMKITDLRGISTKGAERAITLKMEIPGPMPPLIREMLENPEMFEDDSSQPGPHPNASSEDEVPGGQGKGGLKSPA
Chain of human Retinoic Acid Receptor beta (RARb), RARB (gene 5915) (P10826 whole entry, looked up, the tested form may be a part): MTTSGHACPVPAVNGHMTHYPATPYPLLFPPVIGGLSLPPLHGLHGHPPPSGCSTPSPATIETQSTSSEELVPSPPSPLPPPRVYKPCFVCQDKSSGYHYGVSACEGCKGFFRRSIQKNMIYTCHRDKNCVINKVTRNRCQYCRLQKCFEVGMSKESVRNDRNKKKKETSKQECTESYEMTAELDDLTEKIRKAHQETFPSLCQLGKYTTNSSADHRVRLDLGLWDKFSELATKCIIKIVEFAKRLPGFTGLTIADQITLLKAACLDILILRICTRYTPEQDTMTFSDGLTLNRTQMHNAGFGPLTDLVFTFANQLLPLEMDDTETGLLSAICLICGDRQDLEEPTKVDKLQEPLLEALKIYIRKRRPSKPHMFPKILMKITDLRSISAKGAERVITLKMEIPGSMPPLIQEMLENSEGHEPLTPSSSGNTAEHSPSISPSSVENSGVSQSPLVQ
Chain of Peroxisome proliferator-activated receptor gamma (Homo sapiens) (P37231 whole entry, looked up, the tested form may be a part): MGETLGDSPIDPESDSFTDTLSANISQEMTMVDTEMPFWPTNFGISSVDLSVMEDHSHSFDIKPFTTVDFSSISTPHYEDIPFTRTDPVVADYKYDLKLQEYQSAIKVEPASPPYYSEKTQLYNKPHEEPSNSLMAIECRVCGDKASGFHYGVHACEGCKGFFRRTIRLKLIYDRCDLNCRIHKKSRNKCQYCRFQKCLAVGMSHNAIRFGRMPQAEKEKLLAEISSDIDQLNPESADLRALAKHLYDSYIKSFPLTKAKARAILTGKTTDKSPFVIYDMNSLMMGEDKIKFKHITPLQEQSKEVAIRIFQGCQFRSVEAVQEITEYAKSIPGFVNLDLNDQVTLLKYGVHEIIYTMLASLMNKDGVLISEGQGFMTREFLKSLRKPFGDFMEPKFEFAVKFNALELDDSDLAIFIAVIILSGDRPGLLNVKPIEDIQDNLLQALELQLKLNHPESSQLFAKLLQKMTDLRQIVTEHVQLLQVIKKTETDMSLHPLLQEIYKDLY
Chain of human Peroxisome Proliferator-activated Receptor delta (PPARd), PPARD (gene 5467) (Q03181 whole entry, looked up, the tested form may be a part): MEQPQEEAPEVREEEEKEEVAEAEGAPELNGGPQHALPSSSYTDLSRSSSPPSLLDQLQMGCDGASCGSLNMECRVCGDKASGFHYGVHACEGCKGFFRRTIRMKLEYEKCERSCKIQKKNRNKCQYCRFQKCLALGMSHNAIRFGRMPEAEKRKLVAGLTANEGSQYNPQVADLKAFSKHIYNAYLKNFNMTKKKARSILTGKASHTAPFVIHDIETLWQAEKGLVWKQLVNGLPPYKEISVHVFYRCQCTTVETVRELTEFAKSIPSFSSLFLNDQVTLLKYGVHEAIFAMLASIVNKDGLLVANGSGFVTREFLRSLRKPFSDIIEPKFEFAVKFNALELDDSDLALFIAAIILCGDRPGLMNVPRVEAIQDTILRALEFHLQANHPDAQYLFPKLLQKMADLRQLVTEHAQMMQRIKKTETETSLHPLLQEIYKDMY
Chain of human RAR-related Orphan Receptor beta (RORb), RORB (gene 6096) (Q92753 whole entry, looked up, the tested form may be a part): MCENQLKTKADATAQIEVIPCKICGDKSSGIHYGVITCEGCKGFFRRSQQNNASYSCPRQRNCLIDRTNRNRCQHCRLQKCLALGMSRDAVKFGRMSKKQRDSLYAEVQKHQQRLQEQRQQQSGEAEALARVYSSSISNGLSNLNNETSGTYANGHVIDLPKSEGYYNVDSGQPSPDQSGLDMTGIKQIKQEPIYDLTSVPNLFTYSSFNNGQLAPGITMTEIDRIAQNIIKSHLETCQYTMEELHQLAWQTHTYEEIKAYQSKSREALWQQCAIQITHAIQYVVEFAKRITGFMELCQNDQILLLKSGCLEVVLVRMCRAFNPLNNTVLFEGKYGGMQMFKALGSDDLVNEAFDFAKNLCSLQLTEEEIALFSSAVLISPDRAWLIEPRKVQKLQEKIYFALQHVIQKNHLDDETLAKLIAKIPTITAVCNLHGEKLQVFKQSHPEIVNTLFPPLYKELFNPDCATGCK
Chain of Nuclear receptor subfamily 1 group I member 2 (Homo sapiens) (O75469 whole entry, looked up, the tested form may be a part): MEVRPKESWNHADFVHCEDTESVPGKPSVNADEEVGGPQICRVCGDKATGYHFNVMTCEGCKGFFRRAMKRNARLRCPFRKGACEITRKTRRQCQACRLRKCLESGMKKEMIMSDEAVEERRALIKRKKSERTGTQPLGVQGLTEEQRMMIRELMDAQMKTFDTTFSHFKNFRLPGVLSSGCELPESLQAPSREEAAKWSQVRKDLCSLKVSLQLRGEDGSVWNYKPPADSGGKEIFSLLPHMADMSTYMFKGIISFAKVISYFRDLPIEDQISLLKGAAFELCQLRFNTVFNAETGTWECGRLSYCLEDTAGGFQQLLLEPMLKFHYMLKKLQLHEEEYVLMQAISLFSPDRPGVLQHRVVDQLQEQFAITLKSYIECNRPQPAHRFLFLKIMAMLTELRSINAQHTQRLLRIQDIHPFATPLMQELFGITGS

A word on the AC50: it is the concentration giving half of the maximal activity seen. In the case of `CCC(C)(NC(=O)c1cc(Cl)c(C)c(Cl)c1)C(=O)CCl` (stereo not drawn), the AC50 is 9.74 µM (active) in assay [1], 26.6 µM (active) in assay [3], 5.47 µM (active) in assay [5] and 0.878 µM (active) in assay [6]. Moreover, the compound was called inactive in assay [2], in assay [4], in [7], in [8] and in [9].

For the compound `O=[N+]([O-])c1c(Cl)c(Cl)c(Cl)c(Cl)c1Cl`, the result in assay [1], in assay [2], in assay [3], in [4], in [10] and in assay [7] was inactive. For the same compound, the compound was classed as inactive in [8] and in assay [9]. Also, the figures for the AC50 in assay [5] and in assay [6] were 30.1 µM (active) and 16.4 µM (active), respectively.

Consider `COC(=O)c1ccccc1CS(=O)(=O)NC(=O)Nc1nc(OC)cc(OC)n1`, for which the result in [1], in assay [2], in [3], in assay [4], in assay [10] and in assay [5] was inactive. The compound was called inactive in assay [6], in assay [7], in assay [8] and in assay [9].

As for `COP(=S)(OC)Oc1ccc([N+](=O)[O-])cc1`, the outcome in assay [1], in assay [2], in assay [3], in assay [5], in assay [6] and in assay [7] was inactive. In addition, the call in assay [8] was inactive.

In the case of `CC1(c2ccc(Oc3ccccc3)cc2)OC(=O)N(Nc2ccccc2)C1=O` (stereo not drawn), the figures for the AC50 in assay [1] and in assay [5] were 16.5 µM (active) and 14 µM (active), respectively. The result in [2], in assay [3], in [4], in assay [10], in [6] and in [7] was inactive. In addition, the outcome in assay [8] was inactive.

With `COP(=O)(OC)OC=C(Cl)Cl`, the outcome in assay [1], in [2], in assay [3], in assay [6] and in assay [7] was inactive. In [5], the AC50 is 17.6 µM (active).

Consider `CC1(C)C(C=C(Cl)Cl)C1C(=O)OC(C#N)c1ccc(F)c(Oc2ccccc2)c1` (stereo not drawn), for which the outcome in assay [1], in assay [3], in assay [4] and in assay [10] was inactive. The concentration at half-maximal activity (AC50) in [5] was 10.2 µM (active); in assay [6] it was 20.9 µM (active); in assay [7] it was 21.6 µM (active).

In the case of `O=[N+]([O-])/N=C1\NCCN1Cc1ccc(Cl)nc1`, the outcome in assay [1], in [3], in assay [4], in assay [10], in assay [5] and in assay [6] was inactive. The compound was classed as inactive in assay [8]. For the same compound, the concentration at half-maximal activity (AC50) in assay [7] is 90.7 µM (active).

In the case of `COc1cc(OC)nc(NC(=O)NS(=O)(=O)c2cc(NC=O)ccc2C(=O)N(C)C)n1`, the outcome in [1], in [3], in [4], in assay [10], in [5] and in [7] was inactive. The outcome in [8] was inactive.

As to `CCc1ccc(C(=O)NN(C(=O)c2cc(C)cc(C)c2)C(C)(C)C)cc1`, the outcome in [1], in assay [3], in [4], in assay [10], in [5] and in assay [6] was inactive. The compound was called inactive in assay [7], in [8] and in assay [9].

As to `C[C@H]1[C@H](c2ccc(Cl)cc2)SC(=O)N1C(=O)NC1CCCCC1`, the outcome in assay [1], in assay [3], in [4], in assay [10], in assay [7] and in [8] was inactive. In addition, the AC50 was 13.1 µM (active) in [5] and 16 µM (active) in assay [6].

On to `CCN(CC)C(=O)SCc1ccc(Cl)cc1`, for which the outcome in [1], in [3], in [4], in [5], in [7] and in assay [8] was inactive. Besides, in [6], the AC50 was 37.1 µM (active).

With `CN1CSC(=S)N(C)C1`, the AC50 was 20.9 µM (active) in [1] and 26.6 µM (active) in [5]. Further, the result in assay [3], in assay [4], in assay [6] and in [9] was inactive.

Take `CNC(=O)CSP(=S)(OC)OC`: the outcome in [1], in [2], in [3], in assay [5], in assay [6] and in assay [7] was inactive. Besides, the outcome in assay [9] was inactive.

Regarding `CCC(C)(C)C(=O)OC1=C(c2ccc(Cl)cc2Cl)C(=O)OC12CCCCC2`, the figures for the half-maximal activity concentration (AC50) in assay [1], in assay [3] and in assay [5] were 32.3 µM (active), 32.6 µM (active) and 29.2 µM (active), respectively. Besides, the compound was called inactive in assay [4], in assay [6], in assay [8] and in assay [9].

Consider `COC(=O)c1ccccc1S(=O)(=O)NC(=O)Nc1nc(C)nc(OC)n1`, for which the result in assay [1], in [3], in [4], in assay [10], in assay [5] and in [7] was inactive. In addition, in assay [8], the compound was called inactive.

Turning to `[2H]C1([2H])[n+]2ccccc2-c2cccc[n+]2C1([2H])[2H]`, the result in assay [1], in [3] and in assay [6] was inactive. The half-maximal activity concentration (AC50) in [5] is 31.7 µM (active).

Regarding `O=S1OCC2C(CO1)C1(Cl)C(Cl)=C(Cl)C2(Cl)C1(Cl)Cl` (stereo not drawn), the concentration at half-maximal activity (AC50) is 30.9 µM (active) in assay [1], 33.9 µM (active) in assay [3] and 24.5 µM (active) in assay [5]. For the same compound, the compound was called inactive in [10], in assay [6] and in assay [7].

Consider `CCOCN(C(=O)CCl)c1c(C)cccc1CC`, for which the values for the AC50 in [1], in [5] and in assay [6] were 35.3 µM (active), 15.5 µM (active) and 1.23 µM (active), respectively. Moreover, the outcome in assay [3], in assay [10] and in assay [7] was inactive.

Regarding `O=C1c2ccccc2C(=O)N1SC(Cl)(Cl)Cl`, the result in assay [1], in [3], in assay [4], in assay [10], in assay [5] and in assay [6] was inactive. The compound was called inactive in assay [7] and in assay [9].

On to `CNC(=O)Oc1ccccc1OC(C)C`, for which the result in [1], in [3], in assay [4], in assay [5], in assay [6] and in assay [7] was inactive.

`O=C(O)CCCOc1ccc(Cl)cc1Cl`: the outcome in assay [1], in assay [3], in [4], in [10], in [5] and in [6] was inactive. The call in assay [7] and in assay [9] was inactive. Besides, the concentration at half-maximal activity (AC50) in assay [6] was 34.5 µM (active).

With `CCCN(CCC)c1c([N+](=O)[O-])cc(C(F)(F)F)cc1[N+](=O)[O-]`, the results for the half-maximal activity concentration (AC50) in [1], in assay [5] and in [7] were 33 µM (active), 29.1 µM (active) and 10.6 µM (active), respectively. In addition, the outcome in [3] and in [6] was inactive.
